The results in this text go back to PubChem BioAssay (NCI).

SMILES strings stand for the structures. About 83,000 compounds went through this panel and 20% of them were active in at least one assay; those are over-represented in the sample as a whole.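 Interpretation: 100, growth as untreated; towards 0, rising growth inhibition; 0, no net growth; 0 to -100, cell death. Compounds scoring below 10 were considered active.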 Values without a mark were called inactive.

This assay has as its system NCI-H226 lung. The experiment in a line: NCI-60 one-dose screen, 48 h (100 = growth as untreated, 0 = no growth, -100 = all killed). Conditions: 10 µM unless noted.
`COc1ccc(/C(C)=N/NS(=O)(=O)c2ccc(C)cc2)cc1OC`: the growth was 106%.

`C[C@@H]1C(=O)N(C[C@@H](Cc2ccccc2)NC(=O)OCc2ccccc2)[C@]1(Cc1ccccc1)C(=O)OCc1ccccc1`: the growth is 36.3%.

Regarding `NC(=Nc1ccc(N)cc1)C(N)=Nc1ccc(N)cc1`, the growth is 94.4%.

`N#Cc1c(NC(=O)c2ccccc2I)sc2c1CCCC2`: the growth is 41.7%.

Regarding `Cc1ccc(Nc2ccc(Nc3ccc(C)cc3S(=O)(=O)O)c3c2C(=O)c2ccccc2C3=O)c(S(=O)(=O)O)c1`, the growth is 96.9%.

Turning to `C=C1C(=O)O[C@H]2[C@H]1CC/C(Cn1cc(CNCCc3c[nH]c4ccc(Cl)cc34)nn1)=C\CC[C@@]1(C)O[C@@H]21`, the growth is 91.1%.

Turning to `Cn1cc(Nc2nccc(-c3ccc(N4CCCC4)c(C#N)c3)n2)cn1`, the growth is 78.9%.

As to `CSc1ncc(C)c(Nc2ccc(Cl)cc2)n1`, the growth is 104%.

`COc1cc(/C=C2\C=C(c3ccccc3)N(CCc3ccccc3)C2=O)cc(OC)c1OC`: the growth was 67.6%.

As to `O=c1cc(-c2ccc(OCc3ccccc3)cc2)oc2c(I)c(OCc3ccccc3)cc(OCc3ccccc3)c12`, the growth was 90%.

In the case of `CC(=O)Nc1nccs1`, the growth is 100%.

As for `N[C@H]1CCC[C@@H]1NCCCCN1C(=O)c2cccc3cccc(c23)C1=O`, the growth was 83.8%.

Turning to `N=C(N)c1ccc(-c2ccc(-c3ccc(Cl)cc3Cl)o2)nc1`, the growth is 96.9%.

With `O=C1N/C(=N/O)S/C1=C/c1cn(-c2ccccc2)nc1-c1ccccc1`, the growth was 91.9%.
